According to PubChem BioAssay (NCATS):
Results filed as inconclusive are left out. Where a call stands in place of a potency, no number is given. The source made the active and inactive calls. Calls follow the shape of the dose curve; as a rule, active = well fitted inhibition curve with a large enough effect; inconclusive = small, poorly fitted or top-dose-only effect; inactive = flat fitted curve, though single readings scatter.

Target: Phospholipid hydroperoxide glutathione peroxidase GPX4 (Homo sapiens) (UniProt P36969)
Test: Primary qHTS Assay for Inhibitors of Recombinant Selenoprotein Glutathione Peroxidase 4 (GPX4) (AID 1845192); also: nearly all actives have a fitted effect of over 65% in size
Conditions: recombinant GPX4, GR-coupled NADPH fluorescence, 15 min; series mostly up to 50 µM; activity change, negative = inhibition: at the top concentration
How it was run: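 NADPH consumption, followed by fluorescence at 340/450 nm between 0 and 15 min, reports GPX4 activity via coupled glutathione reductase (100 nM). Enzyme 200 nM was pre-exposed to compound 30 min; 0.5 mM cumene hydroperoxide and 1 mM GSH served as substrates.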

Chain of Phospholipid hydroperoxide glutathione peroxidase GPX4 (Homo sapiens) (P36969 whole entry, looked up): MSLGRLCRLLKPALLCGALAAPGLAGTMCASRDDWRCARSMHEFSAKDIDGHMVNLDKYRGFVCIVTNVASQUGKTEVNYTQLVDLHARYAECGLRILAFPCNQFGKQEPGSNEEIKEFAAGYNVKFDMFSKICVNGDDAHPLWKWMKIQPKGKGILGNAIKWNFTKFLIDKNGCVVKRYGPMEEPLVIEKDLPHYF

Structure (SMILES) | activity change, negative = inhibition | outcome | Potency
C[N+]1(CC2COC(c3ccccc3)(C3CCCCC3)O2)CCCCC1 (stereo not given) | -17% (inactive) |  | 
CNCCc1ccccn1 | -4.4% (inactive) |  | 
CN(Cc1ccc(C(C)(C)C)cc1)Cc1cccc2ccccc12 |  | inactive | 
CC(C)[C@@H]1CC[C@@H](C)CC1=O |  | inactive | 
NC(=O)C1(N2CCCCC2)CCN(CCCC(=O)c2ccc(F)cc2)CC1 |  | inactive | 
O[C@@H](c1cc(C(F)(F)F)nc2c(C(F)(F)F)cccc12)[C@H]1CCCCN1 |  | inactive | 
CN(C)CCOC(=O)C(c1ccccc1)C1(O)CCCC1 (stereo not given) |  | inactive | 
Nc1nc(Cl)nc2c1ncn2[C@@H]1O[C@H](CO)[C@@H](O)[C@@H]1F |  |  | inactive
C[C@@]12C(=O)OC(=O)[C@]1(C)C1CCC2O1 | -0.764% (inactive) |  | 
CC(CNC1CCCCC1)OC(=O)c1ccccc1 (stereo not given) | 2.38% (inactive) |  | 
OC1C(O)C(O)C(O)C(O)C1O (stereo not given) | -2.33% (inactive) |  | 
O=S(=O)(O)c1ccc(O)cc1 |  | inactive | 
Nc1nc(-c2ccccc2)c(Br)c(=O)[nH]1 | -13.4% (inactive) |  | 
CC(=O)OCC(=O)[C@H]1CC[C@H]2[C@@H]3CCC4=CC(=O)CC[C@]4(C)[C@H]3CC[C@]12C | 4.1% (inactive) |  | 
CCCCC(CC)COC(=O)/C=C/c1ccc(OC)cc1 (stereo not given) | -7.96% (inactive) |  | 
CCCCCCCCCCCCCCCCO |  | inactive | 
Cc1ccc(-c2ncc(Cl)cc2-c2ccc(S(C)(=O)=O)cc2)cn1 |  |  | inactive
CC(=O)O[C@]1(C(C)=O)CC[C@H]2[C@@H]3C=C(C)C4=CC(=O)CC[C@]4(C)[C@H]3CC[C@@]21C |  |  | inactive

Structure (SMILES) | activity change, negative = inhibition | outcome | Potency
COc1ccc(CN(CCN(C)C)c2ncccn2)cc1 | -10.3% (inactive) |  | 
CC(=O)Nc1ccc(OC(=O)c2ccccc2OC(C)=O)cc1 |  | inactive | 
NS(=O)(=O)c1ccc(Cl)c(S(N)(=O)=O)c1 |  | inactive | 
Nc1ccc(C(=O)NCC(=O)O)cc1 | 4.96% (inactive) |  | 
FC(F)(F)C(F)(F)C(F)(F)C(F)(F)C(F)(F)C(F)(F)C(F)(F)C(F)(F)Br | -7.65% (inactive) |  | 
CCN(CC)CCOC(=O)C1(c2ccccc2)CCCC1 | -28.6% (inactive) |  | 
Clc1cccc(C(c2ccc3nc[nH]c3c2)n2ccnc2)c1 (stereo not given) |  |  | inactive
CCCCCCCCCCC[C@@H](C[C@@H]1OC(=O)[C@H]1CCCCCC)OC(=O)[C@H](CC(C)C)NC=O |  |  | inactive
CCN1CCN(C(=O)N[C@@H](C(=O)N[C@@H]2C(=O)N3C(C(=O)O)=C(CSc4nnnn4C)CS[C@H]23)c2ccc(O)cc2)C(=O)C1=O |  |  | inactive
CC[C@H](c1ccc(O)cc1)[C@@H](CC)c1ccc(O)cc1 | -13.4% (inactive) |  | 
O=c1[nH]c(=O)n([C@H]2C[C@H](O)[C@@H](CO)O2)cc1F |  |  | inactive
CCC1Nc2cc(Cl)c(S(N)(=O)=O)cc2S(=O)(=O)N1 (stereo not given) | 1.35% (inactive) |  | 
CCOC(=O)[C@H](CCc1ccccc1)N[C@@H](C)C(=O)N1[C@H](C(=O)O)C[C@@H]2CCC[C@@H]21 |  |  | inactive
CCOc1cc(OCC)c(C(=O)CCC(=O)O)cc1OCC |  | inactive | 
CCCCC(CC)COC(=O)c1ccc(N(C)C)cc1 (stereo not given) |  | inactive | 
C[C@H]1O[C@@H](O[C@H]2CC[C@@]3(C)[C@H](CC[C@@H]4[C@@H]3C[C@@H](O)[C@]3(C)[C@@H](C5=CC(=O)OC5)CC[C@]43O)C2)C[C@H](O)[C@@H]1O[C@H]1C[C@H](O)[C@H](O[C@H]2C[C@H](O)[C@H](O[C@@H]3O[C@H](CO)[C@@H](O)[C@H](O)[C@H]3O)[C@@H](C)O2)[C@@H](C)O1 |  | inactive | 
C#C[C@]1(O)CC[C@H]2[C@@H]3[C@H](C)CC4=C(CCC(=O)C4)[C@H]3CC[C@@]21C |  |  | inactive
